“And” between values parts separate entries of the source, which are not always exact repeats. Equal values may be shown once. Out of some 330,000 compounds screened, about 3,800 (1.2%) were called active. Rule as the data show it: active = inhibition above about 15%; inconclusive = no clear call, values can overlap the other calls; inactive = below that. The entries come from a sample that favours actives as a whole.

For the assay, the target named is NAD-dependent protein deacylase sirtuin-5, mitochondrial (Homo sapiens) (UniProt Q9NXA8). Description: blockers of sirtuin-5 deacylase activity – biochemical, fluorescence imaging, single point, set 5, primary screen (AID 652115). Particulars: Purified SirT5, succinyl-peptide AMC, trypsin-coupled fluorescence; at 15 µM; hits give high values.
Chain of NAD-dependent protein deacylase sirtuin-5, mitochondrial (Homo sapiens) (Q9NXA8 whole entry, looked up): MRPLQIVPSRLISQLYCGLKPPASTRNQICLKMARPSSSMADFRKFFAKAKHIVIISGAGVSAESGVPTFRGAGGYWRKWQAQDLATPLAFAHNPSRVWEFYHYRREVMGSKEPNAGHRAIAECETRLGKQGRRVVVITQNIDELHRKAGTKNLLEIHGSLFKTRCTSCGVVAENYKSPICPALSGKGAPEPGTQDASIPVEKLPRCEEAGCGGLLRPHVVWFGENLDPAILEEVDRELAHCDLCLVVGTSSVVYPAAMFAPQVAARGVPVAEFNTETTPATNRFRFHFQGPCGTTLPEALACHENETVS
By inhibition is commonly meant the change of the read-out against control, counted positive when it falls. Regarding `O=C(C1CCC1)N1CC(=O)N2[C@H](C1)[C@@H](c1ccc(-c3ccccc3F)cc1)[C@@H]2CO`, the inhibition is 3.28% (inactive).

`CCc1cccc(NC(=O)O[C@H]2[C@H](OC(=O)Nc3ccccc3-c3ccccc3)[C@H](OC(=O)Nc3ccccc3-c3ccccc3)[C@@H](OC)O[C@@H]2CO)c1`: the inhibition is 17.1% (active).

Regarding `O=C(C1CC1)N1CC(=O)N2[C@H](CO)[C@@H](c3ccc(-c4ccccc4F)cc3)[C@@H]2C1`, the inhibition is -3.61% (inactive).

Take `C[C@@H]1CN([C@H](C)CO)C(=O)c2cc(-c3cccc(F)c3)cnc2O[C@H]1CN(C)C(=O)Nc1ccccc1F`: the inhibition was 4.47% (inactive).

`Cc1ccccc1-c1ccc(C2[C@@H]3CN(C(=O)C4CCCCC4)C[C@H]2N3)cc1` (stereo partly specified): the inhibition was -6.18% (inactive) and -1.65% (inactive).

Turning to `CCCc1nnc(NC(=O)CCC(=O)N2CCN(S(=O)(=O)c3ccc(OC)cc3)CC2)s1`, the inhibition is 1.56% (inactive).

As to `O=C(C1CCCC1)N1CC(=O)N2[C@H](C1)[C@@H](c1ccc(-c3cccnc3)cc1)[C@@H]2CO`, the inhibition was 1.11% (inactive).

With `C[C@@H]1CN([C@@H](C)CO)C(=O)c2cc(C#CC3CCCCC3)cnc2O[C@H]1CN(C)S(=O)(=O)c1ccccc1`, the inhibition is 17.9% (active).

Consider `C=CCOc1cccc(C2C(C(=O)c3ccc(C)o3)=C(O)C(=O)N2c2nnc(C)s2)c1` (stereo unspecified), for which the inhibition is -0.578% (inactive).

In the case of `O=C(C[C@@H]1C[C@H]2c3cc(NC(=O)C4CCC4)ccc3O[C@H]2[C@@H](CO)O1)NCc1ccc2c(c1)OCO2`, the inhibition is 5.03% (inactive).

As for `COc1ccc2c3c([nH]c2c1)[C@H](CO)N(Cc1nccs1)CC31CCN(Cc2ccncc2)CC1`, the inhibition is 1.68% (inactive).

Turning to `C[C@@H]1CN([C@H](C)CO)C(=O)c2cc(NS(=O)(=O)c3cccs3)ccc2O[C@@H](C)CCCCO[C@H]1CN(C)Cc1ccc(C(F)(F)F)cc1`, the inhibition was 13.1% (inactive).

Regarding `CN1C(=O)c2cc(NC(=O)NC3CCCC3)ccc2OC[C@@H]2O[C@@H](CC(=O)O)CC[C@H]21`, the inhibition was -7.32% (inactive).

For `C/C=C/c1ccc(C2[C@H]3CNC[C@@H]2N3Cc2cccc(OC)c2)cc1` (stereo partly specified), the inhibition is -2.37% (inactive) and 0.748% (inactive).

For `C[C@H](CO)N1C[C@H](C)[C@@H](CN(C)C(=O)c2ccncc2)Oc2cc(/C=C/c3ccccc3)ccc2S1(=O)=O`, the inhibition was 0.659% (inactive).

As for `C[C@H]1CN([C@@H](C)CO)C(=O)c2cc(-c3cccc(F)c3)cnc2O[C@@H]1CN(C)S(C)(=O)=O`, the inhibition is 0.285% (inactive) and -8.78% (inactive).

With `CC(C)NC(=O)N[C@H]1CC[C@@H](CCNC(=O)C2CCC2)O[C@@H]1CO`, the inhibition is -0.093% (inactive).

With `CC(C)CC#Cc1ccc2c(c1)O[C@@H](CN(C)C(=O)Nc1ccccc1F)[C@@H](C)CN([C@@H](C)CO)S2(=O)=O`, the inhibition was 18.7% (active).

For the compound `CCCC(=O)Nc1ccc2c(c1)C(=O)N(C)C[C@H](OC)[C@@H](C)CN(C(C)=O)[C@H](C)CO2`, the inhibition is 0.113% (inactive).

With `CC(C)CC#Cc1cnc2c(c1)C(=O)N([C@@H](C)CO)C[C@@H](C)[C@@H](CN(C)S(=O)(=O)c1cccs1)O2`, the inhibition is 3.74% (inactive).

As to `CCOC(=O)CN1C(=O)C(O)(CC(=O)c2ccccn2)c2ccccc21` (stereo unspecified), the inhibition is -3.62% (inactive).

Turning to `O=C(Nc1ccncc1)c1ccc(Cl)c([N+](=O)[O-])c1`, the inhibition is 31.2% (active).

On to `COc1ccc(CN(C)C[C@H]2OCCCC[C@@H](C)Oc3ccc(NS(=O)(=O)c4ccccc4)cc3C(=O)N([C@@H](C)CO)C[C@@H]2C)cc1`, for which the inhibition was -2.94% (inactive).

`COc1ccc(Cl)cc1NC(=O)CN(C)Cc1ccc(OC)c(OC)c1`: the inhibition was -4.51% (inactive).

On to `CN1c2ccc(-c3ccccc3)cc2[C@@H]2[C@@H](CCN2C(=O)c2ccccc2)[C@H]1CO`, for which the inhibition is 6.95% (inactive).

Consider `COCCNC(=O)C[C@H]1C[C@H]2c3cc(NS(C)(=O)=O)ccc3O[C@H]2[C@H](CO)O1`, for which the inhibition is -4.62% (inactive).

Regarding `CC(C)NC(=O)Nc1ccc2c(c1)C(=O)N([C@H](C)CO)C[C@H](C)[C@@H](CN(C)C)OCCCC[C@H](C)O2`, the inhibition is 0.043% (inactive).

On to `CCOC(=O)c1c(-c2ccccc2)oc2ccc(OCC(N)=O)cc12`, for which the inhibition is 22.2% (active).

Turning to `COc1ccc(S(=O)(=O)Nc2ccc3c(c2)C(=O)N([C@@H](C)CO)C[C@H](C)[C@H](CN(C)Cc2ccc(C(F)(F)F)cc2)OCCCC[C@@H](C)O3)cc1`, the inhibition is 9.2% (inactive).

For `COc1ccc(NC(=O)N2C[C@H](O)COC[C@H]3O[C@@H](CC(=O)NC4Cc5ccccc5C4)CC[C@@H]32)cc1`, the inhibition is -1.07% (inactive).

`CO[C@@H](CN(C)C(=O)c1cnccn1)[C@@H](C)CN([C@@H](C)CO)S(=O)(=O)c1ccc(F)cc1`: the inhibition is 3.39% (inactive).

Take `COCC#Cc1ccc2c(c1)O[C@@H](CN(C)C(=O)Nc1ccccc1F)[C@H](C)CN([C@H](C)CO)S2(=O)=O`: the inhibition was 3.15% (inactive).

`CC1CCN(C(=S)c2cccc(O)c2)CC1`: the inhibition is 0.61% (inactive).

As for `CCCNC(=O)C[C@H]1C[C@@H]2c3cc(NC(=O)NC4CCCC4)ccc3O[C@@H]2[C@@H](CO)O1`, the inhibition was -4.3% (inactive).

On to `Cc1ccc(C(=O)NCC(=O)NCc2cc(=O)n(C)c(=O)n2C)cc1`, for which the inhibition is 31.9% (active).

As for `O=C(C[C@@H]1CC[C@H]2[C@@H](COC[C@@H](O)CN2C(=O)Nc2ccc(F)cc2)O1)NCC1CC1`, the inhibition is 2.85% (inactive).

As for `COc1cc(/C=C2/C(=O)NN(c3cccc(Cl)c3)C2=O)cc(Br)c1O`, the inhibition is 9.45% (inactive).

For the compound `C[C@H](CO)N1C[C@H](C)[C@H](CN(C)Cc2ccc3c(c2)OCO3)OCCCC[C@H](C)Oc2ccc(NC(=O)c3ccccc3)cc2C1=O`, the inhibition was 3.6% (inactive).

On to `O=C(CCN1C(=O)C2C3C=CC(C3)C2C1=O)Oc1ccc2ccccc2c1` (stereo unspecified), for which the inhibition was 19.8% (active).

Regarding `C[C@H]1CCCCO[C@@H](CN(C)C(=O)C2CCCCC2)[C@@H](C)CN([C@@H](C)CO)C(=O)c2cc(NS(=O)(=O)c3cccs3)ccc2O1`, the inhibition was 8.81% (inactive).

Regarding `C[C@H]1CN([C@@H](C)CO)C(=O)c2cc(-c3cccc(F)c3)cnc2O[C@@H]1CN(C)C(=O)c1ccccn1`, the inhibition was 0.073% (inactive).

On to `COc1ccc(S(=O)(=O)N(C)C[C@H]2OCCCC[C@@H](C)Oc3ccc(NS(=O)(=O)c4ccc(C)cc4)cc3C(=O)N([C@@H](C)CO)C[C@@H]2C)cc1`, for which the inhibition was 21.4% (active).

Regarding `C=CCC[C@@H](Cc1ccc(F)cc1)C(=O)OC[C@@H](C)NC(=O)[C@H](CC=C)CC(=O)N(CCO)Cc1ccccc1`, the inhibition was -0.88% (inactive).

As to `Cc1cccc(C(=O)NCc2nnc(SC(C)C(=O)Nc3nnc(C)s3)n2C)c1` (stereo unspecified), the inhibition was 21.7% (active).

As to `O=C(Nc1cc(F)ccc1F)N[C@H]1CC[C@@H](CCn2cc(C3CCCC3)nn2)O[C@@H]1CO`, the inhibition is -0.428% (inactive).

For `C[C@@H]1CN([C@H](C)CO)S(=O)(=O)c2ccc(/C=C/c3ccccc3)cc2O[C@@H]1CN(C)Cc1ccccc1`, the inhibition is 23.2% (active).

(Values after PubChem BioAssay AID652115 (Broad Institute, 2013).)
